Test results reported in the supplement of paper PMC3334620.
The full ranking holds about 33,000 sequences; the median of “E-score (-0.5 to 0.5)” is about -0.041, and the highest 2% start at about 0.37. The full list was thinned out, with the highest values kept by preference.

The sequences below were run against T1, Ecm22 (UniProt Q05958) (assay: PBM E-score (8-mer binding enrichment) (E-score (-0.5 to 0.5)); higher = stronger / more preferred TF binding). Settings: protein concentration: 200 nM; construct: GST-full length.
T1 sequence: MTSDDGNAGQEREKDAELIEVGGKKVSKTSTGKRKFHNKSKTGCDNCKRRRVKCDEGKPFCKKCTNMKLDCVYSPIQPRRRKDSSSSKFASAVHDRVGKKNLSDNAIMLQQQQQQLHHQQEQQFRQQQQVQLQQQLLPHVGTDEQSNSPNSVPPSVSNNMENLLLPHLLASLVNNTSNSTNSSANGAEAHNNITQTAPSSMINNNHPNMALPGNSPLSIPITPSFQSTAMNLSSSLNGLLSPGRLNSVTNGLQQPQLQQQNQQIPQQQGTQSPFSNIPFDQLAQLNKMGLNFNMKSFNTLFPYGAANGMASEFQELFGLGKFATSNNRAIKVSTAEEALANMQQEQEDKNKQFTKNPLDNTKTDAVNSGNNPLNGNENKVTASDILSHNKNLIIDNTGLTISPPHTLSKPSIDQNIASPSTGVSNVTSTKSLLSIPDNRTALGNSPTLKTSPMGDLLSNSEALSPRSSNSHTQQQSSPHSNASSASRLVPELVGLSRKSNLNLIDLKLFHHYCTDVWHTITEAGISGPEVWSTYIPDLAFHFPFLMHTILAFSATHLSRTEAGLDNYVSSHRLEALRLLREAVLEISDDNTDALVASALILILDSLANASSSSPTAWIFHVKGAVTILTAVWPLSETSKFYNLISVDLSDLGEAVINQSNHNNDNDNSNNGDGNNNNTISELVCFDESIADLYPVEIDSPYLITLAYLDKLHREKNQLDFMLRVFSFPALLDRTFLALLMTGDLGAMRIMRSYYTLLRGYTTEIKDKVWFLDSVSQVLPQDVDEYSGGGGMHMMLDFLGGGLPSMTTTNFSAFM
How it was run: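 Yeast transcription factors carrying a GST tag, as full-length proteins or DNA-binding domains, were produced by PURExpress in vitro transcription/translation. About 100-200 nM protein was applied to universal all-10-mer Agilent arrays, double-stranded by primer extension on fresh or once-stripped slides. Bound protein was detected with fluorescent anti-GST, and scans were normalised with masliner. The Universal PBM Analysis Suite gave each ungapped eight-base word, pooled with its reverse complement, an E-score, a modified Wilcoxon-Mann-Whitney statistic.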

Sequence	PBM E-score
TGGGTAAA	0.0399
TCGAGGAA	0.101
AACGCATT	0.0189
AATACGAA	0.419
CGCATGCG	0.0792
CGTCGTAA	0.446
CGTACACG	0.382
ACGAGTTA	0.422
ACGATCGT	0.43
ATCATACC	0.00527
GATGAGGA	-0.0394
AACGTTTA	0.319
CGTACGAC	0.444
GATACGGC	0.32
ATCGTAAT	0.263
ATGCAAGG	-0.193
ATATGGAT	0.133
AGGTCCCC	-0.33
AATGGCTG	-0.124
ACCCGTAA	0.179
AATACGCT	0.121
CGCCGTAC	0.408
AAGGGCTG	-0.377
AGGTCTGC	-0.195
AAGTCGTA	0.433

Sequence	PBM E-score
CTACTTCC	0.0408
GGCTCGGA	0.0976
ATAAACTA	0.0319
CTACGACC	0.413
AGTACGAC	0.443
CCAACCAA	-0.0915
ACCCTCGT	0.449
AGCACCAT	-0.122
ATTAACGG	0.226
ATGATGAC	-0.0358
CCACGATC	0.0737
CTCTTAAC	0.0664
CTCACGAA	0.128
CACGTCCG	-0.21
CAAGACTC	-0.126
AGCATACT	0.0121
ATTTGGCC	-0.258
ATTCGTTA	0.309
CTCTACGA	0.37
ACGACAAG	0.334
CCGTCTTA	-0.174
GTTCGTTA	0.356
TGTATACA	0.0967
CACGACTG	0.0526
GTCGCTTA	0.37

Sequence	PBM E-score
ACAATAAT	-0.0625
CCGGTCAC	-0.0785
AACGAAGC	0.437
ACGGCACT	0.0515
CTTTCCGC	-0.0543
CAGAACGG	0.075
GCCGTTGA	-0.138
TCGCATAA	0.388
GCGAGGTA	0.285
ATAGTACG	0.325
GTACGGAC	0.372
ACCCACAA	0.105
GTTAAACA	0.00429
ATCGACGA	-0.00044
ACCTTCGG	0.188
AGTACAGA	0.0225
CACGACGC	0.119
ACGTATTG	0.22
AATGCAGA	-0.0678
ATAGTATA	0.211
GCACGTTA	0.0282
ACCGTACA	0.371
AGTTCGTA	0.449
CATAAACA	-0.0236
ACGTATAC	0.381

Sequence	PBM E-score
ATTATACC	0.104
AGGCTTAA	-0.168
AAGCTCAG	-0.321
AACGACTA	0.372
GGTCGTCA	0.0226
AGTAGGCC	0.00266
CCTCGTCC	-0.238
CCCGTACC	0.446
GTTAGGGA	0.0493
AAGTCGTC	0.139
ACGTACGG	0.362
GAACCTTC	-0.126
GGCGCCCA	-0.0786
AGGGTTAT	-0.0839
ACGTTTCA	0.107
ATGACGTG	-0.166
AGCTGCCA	-0.171
CCGGAATC	-0.169
AGTACGTC	0.0542
ACACTGCG	0.0708
GAGCGAGA	0.377
CCCCGTAC	0.377
AAACGACA	0.467
AATAAACT	-0.0489
CACCACAG	-0.132

Sequence	PBM E-score
CGTAATAA	0.247
GTGAACTA	0.0738
CTGCCTCA	-0.257
CGAAACGC	0.0992
CGTTCGGA	0.274
GGCGGCAC	0.0476
CACGTTTA	0.256
GGGTACAA	-0.0303
CGTTAAAC	0.392
ATATCAAC	-0.103
ACTGCTGA	-0.19
AGTAAACC	-0.0723
ATCTTTGA	-0.00074
AAGAACGG	0.243
ACGAGATA	0.346
CCACGAAC	0.201
GTACGGCA	0.395
GCTCGTCC	-0.109
GAGCGGGC	-0.0404
CAGGGCAG	-0.104
CGCCACTC	-0.016
GTTACGGA	0.233
ATACGATC	0.457
TAGGACGA	-0.216
AAAGGTCG	0.00556

Sequence	PBM E-score
AAGCGCAC	0.0929
CGGTACAA	0.214
CGATATGC	0.188
AAATAGCT	-0.0997
ATCGGGCA	-0.122
CCCGTAGA	-0.00351
AACGATGG	0.374
AGTTAAGC	0.0271
AACGACTT	0.336
AGTACCAA	-0.119
CCGTAGCA	0.165
CTACTGCA	-0.158
ACGGAGCC	-0.084
CCTTAGCA	-0.287
GGTTCATA	0.0139
GCTCTAGA	-0.226
ACAATGGA	-0.0436
ACGGTAGC	-0.00152
CCGAACAA	0.127
CTCGGCAA	0.106
GAACGATA	0.416
TACGTATA	0.401
AGTACCAC	0.0416
CATTACCG	-0.025
ACGAAACC	0.33

Sequence	PBM E-score
TAGTCTAA	-0.04
GATCGTGC	0.0469
CCGACCAA	0.105
CGGGAACA	0.165
CATCGTCG	0.0968
GAGCCACA	-0.0887
CCGTAGAA	0.122
CGAGTCAC	0.106
AGTTCTGC	0.17
ACGATAAT	0.309
CCTATACC	-0.0658
AACGATAC	0.389
AGCGTACG	0.351
CATACAAA	-0.0105
GGTTCCTA	-0.128
TGTACGAA	0.48
AAACTCCG	-0.112
ACGATACG	0.383
ATTCTACC	-0.12
ACCGGATG	0.0481
ACCGTCGC	0.278
CTTCGTTA	0.303
CGTATAGC	0.477
AGAAACGA	0.424
GCCGTACC	0.441

Sequence	PBM E-score
ACTGGCCA	-0.206
CATACCAG	-0.0569
CGCACCAC	0.0793
CCGAGGGC	0.203
GGCTACCA	-0.2
ACGCAGAT	0.194
CAGTCGGA	-0.067
ACGTTCAA	0.188
ACGAGTTC	0.319
CGTAAACG	0.444
AGGCCGTA	0.384
GACGACTA	-0.121
ATCTCACG	-0.0833
AGGGAACA	-0.166
GCCCGTCC	-0.279
AGCCGTAT	0.315
AGAGGGGG	-0.0644
TTCGAGAA	0.149
TCGCTTAA	0.394
ACGAGTAT	0.382
AATGGAAA	-0.198
CTTACGAC	0.394
ACATTCGA	0.0496
ACCATTTG	-0.0622
CATGCAAC	0.0872

Sequence	PBM E-score
TGCACAAA	-0.22
TCCGTAAA	0.332
AGGCCCAT	-0.148
AGTTTAGC	-0.19
GTTACGAA	0.404
GACCGTAC	0.362
CCTAAACA	-0.149
CGTAGCGA	0.382
ATGAACGC	0.118
GTCGTTAA	0.427
CTCCTTCC	-0.152
CGGCTCCC	-0.0756
CAACTCTC	-0.11
AGTACCCC	-0.0697
ACGCTGGA	0.126
ACAACGAC	0.295
TATTACGA	0.389
AAGGTACT	0.0334
GACTTCGC	0.232
TCATACCA	-0.0984
CGCGGATA	0.188
CGTTAAGA	0.222
GAACCGTA	0.248
GGTTCGAC	0.0422
GTAAAGCA	0.0968

Sequence	PBM E-score
AAACGGGG	0.361
AACTAACG	0.141
AAAACGAC	0.363
CTTCGTAA	0.413
GGAAATCC	-0.00159
ATCGTTTG	0.414
CGCCAGAC	0.00345
CCTTCCCG	-0.043
ACGAATTC	0.269
GGCAACTA	-0.282
GTAGCAGA	0.0392
TCTTCGAA	0.108
ATCTTTTC	-0.0858
ACTCAACC	-0.0151
TCTCGTCA	0.0737
AGAACCCA	-0.131
GAACGGGA	0.327
ATACGACA	0.469
AGTTTATC	0.0904
CTGCACAA	-0.214
AGTATACC	0.0306
ATATAAAC	0.212
CCCGTAAC	0.189
AAGTCGTG	-0.0717
GTCTACCA	-0.215

Sequence	PBM E-score
CCAGGTCC	-0.192
ATACGGGG	0.386
GCGTTCCC	0.104
CGCTACAA	0.0321
GACGTAGA	-0.0256
CCACTCGC	0.184
CCCCCTGC	-0.162
CAATCGTG	-0.215
GCGACCGA	0.218
GCGGTTAA	-0.0219
CCCGTCCG	-0.309
GTTTCGGA	0.215
CTAATGAG	-0.0357
TTCAAGAA	0.0932
GCACGAGC	0.0624
ATCGACTG	0.076
ATACGAAT	0.45
GCGTATAA	0.394
ACTACTAG	-0.0821
GAAGTGTC	-0.055
GCACGGGA	0.0895
ACCTGGCT	-0.059
CGGGTCGA	-0.00467
GTCGTAGA	0.4
GGTATACC	0.0922

Sequence	PBM E-score
AATATACT	-0.0273
ATTCGTGC	-0.00078
CCACTCCG	0.019
CGCAACGA	0.448
ACGACGAC	0.364
ACTACGGC	-0.0479
AGACATTG	-0.268
TCCAGGGA	-0.173
GAATCGCA	-0.0229
AGCTCGTA	0.477
TCGTTTCA	0.396
ACGACCAG	0.319
AACTGCAT	-0.00243
TATCGTAA	0.363
TACGAATA	0.43
AAATGCGC	-0.0587
ACTCAGTC	-0.147
ACGACGCC	0.33
CCATACGA	0.462
GCGACGCA	0.173
CTACCCAG	-0.0541
ATTTATAC	0.401
ACCGTACT	0.285
GACGAATA	0.0261
CGTAAAGC	0.348

Sequence	PBM E-score
GCAACGAC	0.417
ACATGGGG	-0.282
CGTACATA	0.414
AACGAAAG	0.399
AACGATAT	0.408
GTGTCGCA	0.162
ATCAACCA	-0.154
GTCCGTGA	0.0485
AAAGCTCT	-0.258
GAATCGAC	0.163
AAGTATAC	0.255
GGCTGAAC	-0.0835
CGCGTAGA	0.107
AGTTCGTC	0.207
AATCGTAG	0.211
TGTACAAA	-0.0698
GAAGAAGA	-0.0416
CGGCCGTA	0.34
GACAGGCA	-0.0606
GCTCGTCA	0.0115
AATCGCCC	-0.0815
CTTTATAC	0.23
CGATACAA	0.148
GCGTTTAA	0.28
TCAACTGA	-0.205

Sequence	PBM E-score
ATACGGCC	0.388
AACGGCGA	0.381
ATCGCTCC	0.185
CACGGTAC	0.113
CTTCGTCA	0.117
CACCGTAC	0.4
CGTGGATC	-0.0292
AAGAGGTG	-0.0239
GTTTACAA	0.19
CAGGAACG	0.463
ACCGAATA	0.18
ACGTACCG	0.301
CCTACGAG	0.339
GCGACGGA	0.124
ATCCGTAC	0.363
CAGGAACA	-0.0447
CTCTCGTC	0.0625
ACGTTCTA	0.0664
CGTAAAAA	0.404
GCTACGAA	0.429
GGTACACC	0.0576
TGTACCAA	0.036
CTGTTCCA	-0.186
